Experiment [1] can be described thus: Nuclear factor erythroid 2-related factor 2/antioxidant responsive element (Nrf2/ARE) small molecule agonists: luciferase reporter gene qHTS assay in human keratinocytes (AID 1919969). Further: nearly all actives have a fitted effect of over 35% in size. Further: potency means the concentration at half of the fitted maximal effect. Background: Reporter assays use an easily measured gene product as a stand-in for the process of interest.
Experiment [2] deals with KiSS-1 receptor (Homo sapiens) (UniProt Q969F8). Put plainly: Human kisspeptin (KISS1R) small molecule agonists, calcium flux assay in KISS1R-HEK293 cells (AID 1920064; active means well fitted activation curve with a large enough effect in the repeat runs). In outline: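 Kinetic calcium assay, 1 s sampling over 3 min at Ex/Em 480/540, in HEK293 cells engineered with human KISS1R; compounds delivered in DMSO after 1 h dye loading.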
Sequence of KiSS-1 receptor (Homo sapiens) (Q969F8 whole entry, looked up): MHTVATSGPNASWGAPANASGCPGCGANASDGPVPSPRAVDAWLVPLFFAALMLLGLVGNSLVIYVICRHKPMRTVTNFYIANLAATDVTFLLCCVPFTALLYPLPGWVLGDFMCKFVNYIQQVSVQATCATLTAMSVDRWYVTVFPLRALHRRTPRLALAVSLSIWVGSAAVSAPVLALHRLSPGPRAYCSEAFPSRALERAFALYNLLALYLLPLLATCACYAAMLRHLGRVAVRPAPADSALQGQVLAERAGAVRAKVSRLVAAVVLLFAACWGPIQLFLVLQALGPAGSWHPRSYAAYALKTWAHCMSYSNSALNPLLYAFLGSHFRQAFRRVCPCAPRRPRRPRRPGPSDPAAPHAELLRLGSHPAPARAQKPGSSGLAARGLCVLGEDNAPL
In general terms: A change in cytosolic calcium serves as a functional read-out for many receptors and channels.

Experiment [3] can be described thus: G protein-coupled receptor (GPCR) small molecule agonists, calcium flux assay: HEK293 wild type cell line counter screen (AID 1920065). Put shortly:
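Calcium-sensitive dye, loaded 1 h at 37 C into cells cultured 18 h, reports compound-evoked calcium release as fluorescence (Ex/Em 480/540), measured over 3 min. Agonist mode; 15-point titrations, triplicate.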

Experiment [4] in a line: p53 small molecule agonists, cell-based qHTS assay with human liver microsomes (AID 1963577). Put shortly: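 Compounds act here after metabolic activation: human liver microsomes and NADPH, both at 0.5 mg/mL final, were co-added to p53RE-bla cells. Incubation ran 16 h at 37 C, followed by LiveBLAzer detection.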
A general note: In qHTS, concentration-response curves come from the screen itself.

Experiment [5] in a line: p53 small molecule agonists, cell-based qHTS assay with rat liver microsomes (AID 1963578). In outline:
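Read-out is beta-lactamase reporter fluorescence (LiveBLAzer, 2 h, room temperature, dark) in p53RE-bla cells treated 16 h at 37 C with compound, rat liver microsomes and NADPH, both 0.5 mg/mL final.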

Experiment [6] can be described thus: p53 small molecule agonists, cell-based qHTS assay with human liver microsomes: qHTS cell viability counter screen (AID 1963579). Further: nearly all actives have a fitted effect of over 45% in size. Further: potency means the concentration at half of the fitted maximal effect. Put shortly: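 Cells carrying the p53 response-element beta-lactamase reporter are treated for 16 h at 37 C with test compounds in the presence of human liver microsomes and NADPH (both 0.5 mg/mL final); ATP-based CellTiter-Glo luminescence then reports viability.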

Experiment [7] is described as follows: p53 small molecule agonists, cell-based qHTS assay with rat liver microsomes: qHTS cell viability counter screen (AID 1963580). Further: nearly all actives have a fitted effect of over 45% in size. Put shortly: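 p53RE-bla HCT-116 cells were exposed 16 h at 37 C to compounds with rat liver microsomes (0.5 mg/mL) and NADPH (0.5 mg/mL). Viability was measured in the same wells as ATP content by CellTiter-Glo luminescence.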
Experiment [8] has as its target 5-hydroxytryptamine receptor 2A (Homo sapiens) (UniProt P28223). Put plainly: 5-hydroxytryptamine receptor 2A (HTR2A) small molecule antagonists, cell-based qHTS assay (AID 1963586). Further: nearly all actives have a fitted effect of over 45% in size. Put shortly:
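Antagonist-mode intracellular calcium assay: DOI (4 nM) added after 5 min compound pre-incubation at room temperature to dye-loaded HTR2A-CHO cells. Fluorescence followed for 3 min, sampled every second.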

Experiment [9] shares this target. Put plainly: 5-hydroxytryptamine receptor 2A (HTR2A) small molecule agonists, cell-based qHTS assay (AID 1963587). Further: nearly all actives have a fitted effect of over 30% in size. Further: potency means the concentration at half of the fitted maximal effect. Put shortly:
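CHO cells stably expressing human HTR2A, plated 18 h, loaded with calcium dye 1 h at 37 C. Agonist mode: compounds added and intracellular calcium fluorescence recorded kinetically for 2 min at 1 sec intervals.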

Experiment [10] deals with Muscarinic acetylcholine receptor M1 (Homo sapiens) (UniProt P11229). As to the kind of experiment: Cholinergic receptor muscarinic 1 (CHRM1) small molecule antagonists, cell-based qHTS assay (AID 1963588). Further: nearly all actives have a fitted effect of over 40% in size. In outline: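 CHRM1-CHO calcium-flux assay, antagonist mode. Cells were seeded 18 h, dye-loaded 1 h at 37 C and given compound for 5 min at RT, then acetylcholine was added at 50nM. FDSS fluorescence was read 3 min; 15 concentrations, three runs.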
Sequence of Muscarinic acetylcholine receptor M1 (Homo sapiens) (P11229 whole entry, looked up): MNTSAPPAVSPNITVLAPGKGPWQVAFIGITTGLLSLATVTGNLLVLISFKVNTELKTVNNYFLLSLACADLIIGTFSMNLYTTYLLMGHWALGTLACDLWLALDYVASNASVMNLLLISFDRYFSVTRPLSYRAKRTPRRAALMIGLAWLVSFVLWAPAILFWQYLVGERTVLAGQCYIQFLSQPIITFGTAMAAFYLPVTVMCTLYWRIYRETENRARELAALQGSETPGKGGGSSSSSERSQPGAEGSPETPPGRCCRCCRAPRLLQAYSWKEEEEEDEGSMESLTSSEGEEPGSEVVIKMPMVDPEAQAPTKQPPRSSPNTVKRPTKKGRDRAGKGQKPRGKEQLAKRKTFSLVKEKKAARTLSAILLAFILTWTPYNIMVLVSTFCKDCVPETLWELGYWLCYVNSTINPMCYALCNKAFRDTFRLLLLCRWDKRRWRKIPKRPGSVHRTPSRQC

Experiment [11] can be described thus: cAMP Responsive Elements (CRE) small molecule agonists, cell-based qHTS assay (AID 1963590). Put shortly:
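A CRE-responsive beta-lactamase reporter in HEK 293T cells was used. Treatment ran 3 h at 37 C; detection used LiveBLAzer B/G FRET substrate for 2 h at room temperature.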

Experiment [12] addresses D(2) dopamine receptor (Homo sapiens) (UniProt P14416). Put plainly: Dopamine D2 receptor (DRD2) small molecule agonists, cell-based qHTS assay (AID 1963594). Further: nearly all actives have a fitted effect of over 35% in size. In outline: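 HEK293 cells stably expressing human DRD2, pre-treated with PDE inhibitor Ro20-1724 (0.1 mM final) and compound 10 min at room temperature, then stimulated with NKH477 (200nM […]) for 30 min. cAMP read by HTRF (665/620 nm).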

Experiment [13] shares this target. Put plainly: Dopamine D2 receptor (DRD2) small molecule antagonists, cell-based qHTS assay (AID 1963595; active means well fitted inhibition curve with a large enough effect in the signal ratio in the repeat runs, with a control signal flat; the % refers to the signal ratio). In outline:
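In this cell-based antagonist screen, compounds act for 10 min at room temperature before a 30 min challenge with 12 nM quinpirole and 200 nM NKH477. cAMP is quantified by HTRF competition in DRD2-HEK293 cells containing 0.1 mM Ro20-1724.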

The target of experiment [14] is Muscarinic acetylcholine receptor M1 (Homo sapiens) (UniProt P11229). Put plainly: Cholinergic receptor muscarinic 1 (CHRM1) small molecule agonists, cell-based qHTS assay (AID 1963589). Further: nearly all actives have a fitted effect of over 35% in size. In outline: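 Measures agonist-induced intracellular calcium rise. Stable human CHRM1 CHO line, 1 h dye load at 37 C, compounds from DMSO, kinetic fluorescence read.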
The target of experiment [15] is Beta-2 adrenergic receptor (Homo sapiens) (UniProt P07550). As to the kind of experiment: Adrenergic beta2 receptor (ADRB2) small molecule antagonists, cell-based qHTS assay (AID 1963592). Further: series mostly up to about 92 µM; nearly all actives have a fitted effect of over 50% in size. Put shortly:
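Cells (CHO, stable ADRB2 overexpression) incubated 18-20hr at 37C; compounds added from DMSO; agonist mix (1nM isoproterenol, 100uM IBMX, 25uM Ro-20-1724) added; 0.5hr RT; d2-cAMP and anti-cAMP-cryptate added; 1hr RT; 665/615 nm read.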

Experiment [16] has the same target. Put plainly: Adrenergic beta2 receptor (ADRB2) small molecule agonists, cell-based qHTS assay (AID 1963593).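 Further: CHO cells stably overexpressing human ADRB2.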 Put shortly: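 CHO cells stably over-expressing ADRB2 were plated overnight at 37C, then dosed with compounds plus a stimulation mix containing 100uM IBMX and 25uM Ro-20-1724 for 0.5hr at room temperature. cAMP was measured by HTRF competition, 1hr.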

The target in experiment [17] is Gonadotropin-releasing hormone receptor (Homo sapiens) (UniProt P30968). Put plainly: Human gonadotropin-releasing hormone receptor (GnRHR) small molecule agonists, calcium flux assay in GnRHR-HEK293 cells (AID 1920063). Further: nearly all actives have a fitted effect of over 35% in size. Put shortly:
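We seeded human GnRHR-expressing HEK293 cells for 18 hours, loaded them with calcium dye for an hour at 37 C, added test compounds, and recorded fluorescence intensity kinetically for three minutes.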

Experiment [18] is described as follows: p53 small molecule agonists, cell-based qHTS assay: qHTS cell viability counter screen (AID 1963581). Further: nearly all actives have a fitted effect of over 45% in size. In outline:
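Following 5 h attachment, HCT-116 p53RE-bla cells took up compound for 16 h at 37 C; the reporter was read with B/G FRET substrate (2 h RT), and viability then via CellTiter-Glo ATP luminescence.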

Experiment [19] in a line: cAMP Responsive Elements (CRE) small molecule antagonists, cell-based qHTS assay (AID 1963591; active means well fitted inhibition curve with a large enough effect in the signal ratio in the repeat runs, not every such curve was filed as active; the % refers to the signal ratio). Put shortly: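 HEK293T cells carrying a CRE-driven beta-lactamase reporter receive compound and NKH477 (0.25 uM final) for 3 h. Fluorescence from LiveBLAzer B/G FRET substrate is read after 2 h at room temperature.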
A short description of experiment [20]: p53 small molecule agonists, cell-based qHTS assay (AID 1963582; active means well fitted activation curve with a large enough effect in the signal ratio in the repeat runs, not every such curve was filed as active; the % refers to the signal ratio). Put shortly:
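In this cell-based concentration-response screen, a p53 response element drives beta-lactamase; cells received DMSO-borne compounds after 5 h culture and were incubated a further 16 h before FRET substrate development.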

Structures are written as SMILES. Values joined by “and” are separate entries in the source; they are usually repeats but may differ in a detail not shown here. Equal values may be shown once. Results filed as inconclusive are left out. More than one record can exist for a structure, and the calls need not agree. Active and inactive are the calls of the source. Unless noted, the call rests on the fitted dose curve.

Experimental findings from PubChem BioAssay (Tox21) are described below.

Sequence of D(2) dopamine receptor (Homo sapiens) (P14416 whole entry, looked up): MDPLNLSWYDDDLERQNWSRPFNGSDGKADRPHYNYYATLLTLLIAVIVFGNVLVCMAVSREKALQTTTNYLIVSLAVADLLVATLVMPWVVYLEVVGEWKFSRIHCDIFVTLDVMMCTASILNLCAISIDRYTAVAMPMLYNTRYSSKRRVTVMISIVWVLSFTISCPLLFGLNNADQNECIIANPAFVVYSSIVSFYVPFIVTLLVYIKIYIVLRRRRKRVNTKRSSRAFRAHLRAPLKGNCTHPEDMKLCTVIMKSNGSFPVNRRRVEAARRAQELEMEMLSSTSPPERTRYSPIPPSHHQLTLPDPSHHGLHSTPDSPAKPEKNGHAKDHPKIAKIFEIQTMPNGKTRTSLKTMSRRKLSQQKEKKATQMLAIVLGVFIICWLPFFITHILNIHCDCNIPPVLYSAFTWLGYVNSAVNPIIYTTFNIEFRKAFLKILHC
Sequence of Gonadotropin-releasing hormone receptor (Homo sapiens) (P30968 whole entry, looked up): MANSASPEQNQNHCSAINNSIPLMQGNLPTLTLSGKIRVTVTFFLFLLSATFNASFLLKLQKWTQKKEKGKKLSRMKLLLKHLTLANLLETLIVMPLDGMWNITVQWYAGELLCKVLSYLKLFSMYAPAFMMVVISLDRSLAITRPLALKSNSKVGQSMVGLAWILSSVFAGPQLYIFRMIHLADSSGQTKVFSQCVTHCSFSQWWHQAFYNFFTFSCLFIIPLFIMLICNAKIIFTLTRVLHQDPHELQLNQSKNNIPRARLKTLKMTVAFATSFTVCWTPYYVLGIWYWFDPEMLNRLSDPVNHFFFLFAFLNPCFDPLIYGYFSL
Sequence of Beta-2 adrenergic receptor (Homo sapiens) (P07550 whole entry, looked up): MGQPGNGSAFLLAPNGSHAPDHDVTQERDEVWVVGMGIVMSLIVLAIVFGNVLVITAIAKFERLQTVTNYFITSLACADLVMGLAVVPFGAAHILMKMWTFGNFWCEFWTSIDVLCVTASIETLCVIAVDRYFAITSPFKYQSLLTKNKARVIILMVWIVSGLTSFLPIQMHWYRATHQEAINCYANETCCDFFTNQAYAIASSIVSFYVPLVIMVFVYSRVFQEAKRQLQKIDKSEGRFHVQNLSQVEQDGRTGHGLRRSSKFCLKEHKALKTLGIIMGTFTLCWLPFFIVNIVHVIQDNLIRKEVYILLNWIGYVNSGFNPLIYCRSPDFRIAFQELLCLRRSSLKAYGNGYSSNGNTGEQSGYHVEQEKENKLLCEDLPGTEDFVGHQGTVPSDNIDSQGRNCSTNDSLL
Sequence of 5-hydroxytryptamine receptor 2A (Homo sapiens) (P28223 whole entry, looked up): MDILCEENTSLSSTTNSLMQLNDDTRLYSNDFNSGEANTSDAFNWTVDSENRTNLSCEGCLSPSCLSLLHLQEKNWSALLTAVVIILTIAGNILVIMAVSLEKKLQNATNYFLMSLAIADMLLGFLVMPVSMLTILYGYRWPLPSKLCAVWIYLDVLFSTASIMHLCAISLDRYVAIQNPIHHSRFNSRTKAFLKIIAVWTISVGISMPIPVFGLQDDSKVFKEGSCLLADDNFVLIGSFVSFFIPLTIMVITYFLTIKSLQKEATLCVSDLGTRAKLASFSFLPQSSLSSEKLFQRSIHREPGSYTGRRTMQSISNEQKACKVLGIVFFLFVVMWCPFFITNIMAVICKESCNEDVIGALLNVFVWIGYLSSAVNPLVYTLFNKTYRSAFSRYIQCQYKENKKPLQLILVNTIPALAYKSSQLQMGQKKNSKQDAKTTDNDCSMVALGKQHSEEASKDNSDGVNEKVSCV

Regarding `Oc1ccc(C2(c3ccc(O)cc3)CCCCC2)cc1`, the Potency result in experiment [1], in experiment [2], in experiment [3], in experiment [4], in experiment [5] and in experiment [7] was “inactive” in each case. Moreover, the Potency entry in [8], in experiment [9], in [10], in experiment [11], in [12] and in [13] was “inactive” throughout. Also, in experiment [6], the Potency was 43.3 µM (active).
With `Cc1c(COC(=O)[C@@H]2[C@H](/C=C(\Cl)C(F)(F)F)C2(C)C)cccc1-c1ccccc1`, the Potency is 53.2 µM (active) and 27.2 µM (active) in [1]; 38 µM (active) and inactive in [9]. For the same compound, the Potency entry in experiment [2], in experiment [3], in [4], in [5], in experiment [6] and in experiment [8] was “inactive” in each case. In addition, the Potency entry in experiment [10], in experiment [14], in experiment [11], in experiment [15], in experiment [16] and in experiment [12] was “inactive” each time. In addition, in experiment [13], the Potency result was “inactive”.
With `Fc1ccc(Oc2ccnc3cc(Cl)cc(Cl)c23)cc1`, in experiment [1], the Potency is 24.3 µM (active). Besides, the Potency result in [17], in experiment [2], in [5], in experiment [6], in experiment [7] and in [18] was “inactive” each time. Also, the Potency result in experiment [8], in [9], in [10], in [14], in experiment [19] and in experiment [15] was “inactive” throughout. For the same compound, the Potency result in experiment [16] and in experiment [13] was “inactive” throughout.
`O=S1(=O)OCC2C(CO1)C1(Cl)C(Cl)=C(Cl)C2(Cl)C1(Cl)Cl` (stereo not given): the Potency in experiment [1] is 24.3 µM (active). In addition, the Potency result in experiment [2], in [3], in experiment [4], in experiment [5], in experiment [6] and in experiment [7] was “inactive” in each case. Moreover, the Potency entry in experiment [18], in experiment [8], in experiment [9], in experiment [10], in experiment [14] and in [15] was “inactive” throughout. The Potency result in experiment [12] and in experiment [13] was “inactive” each time.
For `O=C1C(I)=CC(=C(c2cc(I)c(O)c(I)c2)c2ccccc2C(=O)O)C=C1I`, the Potency entry in experiment [1], in [2], in experiment [3], in experiment [7], in experiment [8] and in experiment [9] was “inactive” throughout. Moreover, the Potency entry in experiment [10], in experiment [14], in experiment [19], in experiment [15], in experiment [12] and in experiment [13] was “inactive” throughout.
As to `CN(C)C(=O)Oc1cc(OC(=O)N(C)C)cc(C(O)CNC(C)(C)C)c1` (stereo not given), the Potency entry in experiment [1], in experiment [17], in experiment [3], in [5], in [6] and in experiment [7] was “inactive” throughout. For the same compound, the Potency entry in experiment [18], in [11], in [19], in experiment [15] and in experiment [13] was “inactive” throughout.
On to `ClC(Cl)=C(c1ccc(Cl)cc1)c1ccccc1Cl`, for which the Potency result in [1], in [2], in experiment [3], in experiment [4], in [5] and in experiment [6] was “inactive” throughout. For the same compound, the Potency entry in [18], in experiment [9], in experiment [10], in [19], in experiment [15] and in experiment [12] was “inactive” in each case.
As to `CC(C)(C)C(O)/C(=C\c1ccc(Cl)cc1Cl)n1cncn1` (stereo not given), the Potency entry in experiment [17], in [2], in experiment [3], in experiment [4], in experiment [5] and in experiment [6] was “inactive” in each case. For the same compound, the Potency result in [18], in experiment [20], in [8], in experiment [10], in experiment [15] and in experiment [12] was “inactive” in each case.
